Measured values as given in PubChem BioAssay.
Several values for one entry are separate records, joined by “and”; a condition that tells them apart may be missing. Equal entries are not always repeated. Some structures have more than one record in an assay (separate samples or runs), and their calls can disagree. Activity calls are given as the source filed them.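 How the source made its calls: active means growth inhibition above 50% at the single 2 µM test dose, taken to imply half-maximal potency below 2 µM; inactive means the rest.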

assay: antimalarial activity against Dd2 strain (AID 2302);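 further: 0% = DMSO untreated growth and 100% = chloroquine plus artemisinin killed control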; conditions: P. falciparum Dd2 in RBCs, LDH growth readout, 72 h; at 2 µM; stronger effect = higher value

SMILES | growth inhibition
COCCNCc1ccc(-c2ccc(CN(C(=O)NC3CCCCC3)C3CCN(Cc4ccccc4)CC3)cc2)cc1 | 84% (active)
CC[C@H]1CN2CC[C@H]1C[C@H]2[C@H](O)c1cc(Cl)nc2ccc(OC)cc12 | 92% (active)
CC(=O)Nc1ccc2[nH]cc(C3CCN(CC4CCN(C(=O)/C=C/c5ccc(Cl)c(Cl)c5)CC4)CC3)c2c1 | 41% (inactive)
COc1ccccc1CNCC(O)c1cc(C(F)(F)F)ccc1C(F)(F)F (centres undefined) | 95% (active)
CC(C)CNCc1ccc(-c2ccc(CN(C(=O)NC3CCCCC3)C3CCN(Cc4ccccc4)CC3)cc2)cc1 | 88% (active)
O=C(Nc1cc(C(F)(F)F)cc(C(F)(F)F)c1)N1CCC(CN2CCC(c3c[nH]c4ccccc34)CC2)CC1 | 99% (active)
COc1ccc(OC)c(CNCC(O)c2cc(C(F)(F)F)cc(C(F)(F)F)c2)c1 (centres undefined) | 100% (active)
Cc1[nH]c2ccc(O)cc2c1C1CCN(CC2CCC(NC(=O)/C=C/c3ccc(Cl)c(Cl)c3)CC2)CC1 (centres undefined) | 95% (active)
CC[C@H]1CN2CC[C@H]1C[C@@H]2[C@@H](OC(=O)c1ccc(Cl)cc1)c1ccnc2ccc(OC)cc12 | -3% (inactive)
CC(=O)Nc1ccc(OCCN(CC(F)(F)F)c2ccc(C#N)cc2C(F)(F)F)cc1 | 83% (active)
COc1ccc(CC(C)NCC(O)c2cccc(Cl)c2F)cc1 (centres undefined) | 59% (active)
CN(c1cc(NC(=O)c2cccs2)ccn1)C1CCN(Cc2ccccc2)CC1 | 87% (active)
Cc1[nH]c2cc(F)ccc2c1C1=CCN(CCCCC2(C)C(=O)Nc3ccccc32)CC1 (centres undefined) | 90% (active)
Cc1cc(C(=O)NC2CCN(CC3(c4ccc(Cl)cc4)CCC3)CC2)on1 | 95% (active)
O=C(c1cc(C(=O)NCc2ccc(Cl)cc2)c(=O)n(Cc2ccc(Cl)cc2)c1)c1cc(Cl)ccc1O | 4% (inactive)
CCCc1c(C(=O)NC2CCC(CN3CCC(c4c[nH]c5ccccc45)CC3)CC2)cnn1-c1ccccc1 (centres undefined) | 7% (inactive)
Cc1cc2ccc(CNCCc3ccccc3Br)cc2nc1N | 48% (inactive)
CSc1ccc(C[C@@H](C)NC[C@H](O)c2cccc(Cl)c2)cc1 | 96% (active)
CC(=O)N(Cc1ccccc1-c1cccc(CNCCc2ccccc2)c1)C1CCN(Cc2ccccc2)CC1 | 30% (inactive)
CC(Cc1ccc(S(=O)(=O)N(C(C)C)C(C)C)cc1)NCC(O)c1cccc(C(F)(F)F)c1 (centres undefined) | 93% (active)

SMILES | growth inhibition
O=C(/C=C/c1ccc(Cl)c(Cl)c1)N1CCC(CN2CCC(c3c[nH]c4ccc(NS(=O)(=O)c5cccs5)cc34)CC2)CC1 | 100% (active)
COc1ccc(CC(C)NCC(O)c2cccc(Cl)c2)cc1C (centres undefined) | 78% (active)
CN1CC=C(c2c[nH]c3ccc(Oc4ccccc4)cc23)CC1 | 98% (active)
CC(Cc1ccc(NC(=O)[C@@H](C)NCCc2cccc(Cl)c2)cc1)NCCc1cccc(Cl)c1 (some centres undefined) | 54% (active)
Cc1csc(NC2=NCCN2)n1 | 1% (inactive)
O=C(C=Cc1cc([N+](=O)[O-])ccc1Cl)NC1CCC(CN2CCC(c3c[nH]c4ccccc34)CC2)CC1 (centres undefined) | 94% (active)
CC(=O)C1(c2ccccc2)CCN(CCC2(c3ccc(Cl)c(Cl)c3)CN(C(=O)C3CCCC3)CCO2)CC1 (centres undefined) | 70% (active)
S=C(NCCc1ccc(Cl)cc1)NC1CCC(CN2CCC(c3c[nH]c4ccccc34)CC2)CC1 (centres undefined) | 34% (inactive) and 84% (active)
CC(Cc1ccc(SC(C)(C)C)cc1)NCC(O)c1cccc(Cl)c1 (centres undefined) | 99% (active)
CS(=O)(=O)Nc1ccc2[nH]cc(C3CCN(CC4CCN(C(=O)/C=C/c5ccc(Cl)c(Cl)c5)CC4)CC3)c2c1 | 92% (active)
C=C[C@@H]1CN2CC[C@H]1C[C@H]2[C@H](O)c1cc(-c2ccc(Cl)cc2)nc2ccc(OC)cc12 | 98% (active)
OC(CNCc1ccccc1OC(F)F)c1cccc(C(F)(F)F)c1 (centres undefined) | 52% (active)
C#CCN1CCC2=C(C1)c1c(O)cc(C(C)CCCc3ccc(F)cc3)cc1OC2(C)C (centres undefined) | 90% (active)
CC[C@H]1CN2CC[C@H]1C[C@H]2[C@H](O)c1cc(-c2ccc3ccccc3c2)nc2ccc(OC)cc12 | 99% (active)
COc1ccc2[nH]cc(C3=CCN(C[C@H]4C[C@@H]4C(=O)c4ccccc4)CC3)c2n1 | 93% (active)
O=C1Nc2cccc3c2C1(CCCCCN1CC=C(c2c[nH]c4ccccc24)CC1)CCC3 (centres undefined) | 89% (active)
COC(C(=O)OCCC1CCCN1C)(c1ccccc1)c1ccccc1 (centres undefined) | 9% (inactive)
CC(Cc1ccc(Oc2ccc(Cl)cc2)cc1)NCC(O)c1cccc(Cl)c1 (centres undefined) | 98% (active)
O=C(CCc1ccco1)NC1CCN(CC2(c3ccc(Cl)cc3)CCC2)CC1 | 67% (active)
